Laboratory results reported in PubChem BioAssay (NCATS).
Records with an inconclusive call do not appear. Calls of active or inactive are those of the source. Calls follow the shape of the dose curve; as a rule, active = well fitted inhibition curve with a large enough effect; inconclusive = small, poorly fitted or top-dose-only effect; inactive = no such curve, though single readings can be large or run the other way.

Each molecule was assayed on Zika virus NS2B-NS3 protease (unlinked) (assay: Optimization of GU AMC qHTS for Zika virus inhibitors: Unlinked NS2B-NS3 protease assay (AID 1347151; also: nearly all actives have a fitted effect of over 80% in size;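 as to activity change, negative = inhibition: 0% = no-inhibitor control and -100% = no-enzyme control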)). Settings: recombinant ZIKV NS2B-NS3 protease, fluorogenic AMC substrate; series mostly up to 52.5 µM; activity change, negative = inhibition: at the top concentration.
How it was run: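 In this qHTS, compounds acted on 25 nM unlinked Zika NS2B–NS3 in pH 8.0 Tris/Tween buffer. Cleavage of an AMC peptide ran 15 min at room temperature, to about 20% conversion.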
Potency is read from the fitted curve at half-maximal effect.

| SMILES | activity change, negative = inhibition | Potency |
| --- | --- | --- |
| O=C(O)CCCCCCCC(=O)O | -1.6% (inactive) | – |
| CCCCCN(CCCCC)C(=O)C(CCC(=O)O)NC(=O)c1ccc(Cl)c(Cl)c1 (stereo not given) | -23.2% (inactive) | – |
| C[C@]12CC[C@@H]3c4ccc(O)cc4C[C@@H](CCCCCCCCCS(=O)CCCC(F)(F)C(F)(F)F)[C@H]3[C@@H]1CC[C@@H]2O (stereo not given in full) | -5.32% (inactive) | – |
| COc1cc(Cc2cnc(N)nc2N)cc(OC)c1OC | -2.41% (inactive) | – |
| COC(=O)[C@H]1[C@H]2C[C@@H]3c4[nH]c5cc(OC)ccc5c4CCN3C[C@H]2C[C@@H](OC(=O)c2cc(OC)c(OC)c(OC)c2)[C@@H]1OC | – | 15 µM (active) |
| CC(C)NNC(=O)c1ccncc1 | -0.361% (inactive) | – |
| NCCCNCCSP(=O)(O)O | 7.4% (inactive) | – |
| CCN(CC)CC(=O)Nc1c(C)cccc1C | 9.53% (inactive) | – |
| C[n+]1cc2c3c(ccc2c2ccc4cc5c(cc4c21)OCO5)OCO3 | – | 5.97 µM (active) |
| C[C@H](CS)C(=O)N1CCC[C@H]1C(=O)O | 2.94% (inactive) | – |
| CN1C[C@H](C(=O)N[C@]2(C)O[C@@]3(O)[C@@H]4CCCN4C(=O)[C@H](Cc4ccccc4)N3C2=O)C[C@@H]2c3cccc4[nH]cc(c34)C[C@H]21 | -13.2% (inactive) | – |
| CN(C)CC/C=C1\c2ccccc2COc2ccccc21 | 8.5% (inactive) | – |
| CC(C)COCC(CN(Cc1ccccc1)c1ccccc1)N1CCCC1 (stereo not given) | -14.4% (inactive) | – |
| C(=C\c1ccccc1)/CN1CCN(C(c2ccccc2)c2ccccc2)CC1 | 3.27% (inactive) | – |
| c1cc(CN2CCCCC2)cc(OCCCNc2nc3ccccc3s2)c1 | -5.11% (inactive) | – |
| CC(=O)[C@@]1(O)CC[C@H]2[C@@H]3CCC4=CC(=O)CC[C@]4(C)[C@H]3CC[C@@]21C | 0.336% (inactive) | – |
| Nc1nc(N)c2nc(-c3ccccc3)c(N)nc2n1 | 4910% (inactive) | – |
| CCCNC(C)C(=O)Nc1ccccc1C (stereo not given) | 0.35% (inactive) | – |
| CC(C)[N+](C)(CCOC(=O)C1c2ccccc2Oc2ccccc21)C(C)C | 3.34% (inactive) | – |
| CN/C(=C\[N+](=O)[O-])NCCSCc1ccc(CN(C)C)o1 | -2.45% (inactive) | – |
| C[C@]12C=CC(=O)C=C1CC[C@H]1[C@@H]3C[C@@H](O)[C@](O)(C(=O)CO)[C@@]3(C)C[C@H](O)[C@@]12F | 2.02% (inactive) | – |
| CC(=O)Nc1nnc(S(N)(=O)=O)s1 | 5.44% (inactive) | – |
| CN(C)CCOC(=O)COc1ccc(Cl)cc1 | 0.362% (inactive) | – |
| CCCN1C[C@H](CSC)C[C@@H]2c3cccc4[nH]cc(c34)C[C@H]21 | -10.4% (inactive) | – |
| CC(C)(C)c1ccc(C(=O)CCCN2CCC(OC(c3ccccc3)c3ccccc3)CC2)cc1 | -25.2% (inactive) | – |
